Assay outcomes deposited in PubChem by National Center for Advancing Translational Sciences (NCATS).
Hits are enriched below; roughly 7.3% of the tested compounds scored in any of these assays.
Rab9 promoter act: activates the Rab9 promoter. Huh7 Rab9 promoter-luciferase reporter, luminescence, 24 h. Potency, µM (series often up to 9.22 µM), inactives show top-dose activation, negative = inhibition, usual class: activators. 320,000 compounds, 2.8% hits. AID 485297; also: % of control where 0% means no effect; nearly all actives have a fitted effect of over 60% in size
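Cells were plated at 1500 per well in reduced-serum medium with 10% FBS and left 2 h. Compound in DMSO was then added for 24 h at 37 °C. Reporter signal was read by luminescence after 10 min with luciferase detection reagent.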
NPC1 prom act: NPC1 promoter activation | Huh7 NPC1 promoter luciferase reporter, 24 h | Potency, µM (highest dose often 9.22 µM), for inactives: at the highest dose activation, hits mostly activators | 320,000 compounds, 2.4% hits | AID 485313; also: % of control where 0% means no effect; nearly all actives have a fitted effect of over 60% in size
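NPC1 promoter–luciferase Huh7 cells; 24 h compound; luminescence.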
FLuc modulator: firefly luciferase modulation, counter-screen for miR-21 project; purified FLuc, Km substrates, luminescence inhibition; Potency, µM (series often up to 57.5 µM), for inactives: top-dose activity change, negative = inhibition, hits mostly inhibitors; 360,000 compounds, 6.9% hits; AID 588342;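 also: plate controls were vehicle for no effect and reference inhibitor for full effect; nearly all actives have a fitted effect of over 55% in size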
Target sequence (P08659 whole entry, looked up): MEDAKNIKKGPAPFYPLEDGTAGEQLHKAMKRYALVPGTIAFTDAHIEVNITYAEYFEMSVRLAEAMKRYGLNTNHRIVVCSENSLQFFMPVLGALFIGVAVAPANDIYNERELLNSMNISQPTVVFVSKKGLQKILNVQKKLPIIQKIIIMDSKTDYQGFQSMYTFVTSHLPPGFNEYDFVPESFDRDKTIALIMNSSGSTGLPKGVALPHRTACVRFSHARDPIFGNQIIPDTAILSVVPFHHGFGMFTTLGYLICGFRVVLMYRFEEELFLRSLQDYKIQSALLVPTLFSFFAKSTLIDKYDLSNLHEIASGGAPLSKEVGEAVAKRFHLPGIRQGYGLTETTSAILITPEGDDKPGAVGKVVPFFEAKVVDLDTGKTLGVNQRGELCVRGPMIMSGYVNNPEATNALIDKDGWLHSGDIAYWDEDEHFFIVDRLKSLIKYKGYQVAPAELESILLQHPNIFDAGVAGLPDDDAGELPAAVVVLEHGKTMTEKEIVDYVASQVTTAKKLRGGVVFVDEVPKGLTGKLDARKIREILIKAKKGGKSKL
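Purified P. pyralis luciferase (10nM final) with 10uM D-luciferin and 10uM ATP (Km levels) in 50mM Tris acetate pH 7.5, 10mM Mg acetate, 0.01% Tween-20, 0.05% BSA; qHTS 6-point titration, ~60 µM downward; luminescence read.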
SMN2 splice up: increases expression of the SMN2 splice variant. HEK293 SMN2-luciferase splicing reporter, luminescence, 30-36 h. Potency, µM (series often up to 46.1 µM), inactives show top-dose activity change, positive = activation, usual class: activators. 210,000 compounds, 2.8% hits. AID 1458; also: % of control where 0% means no effect; nearly all actives have a fitted effect of over 55% in size
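HEK293 cells carry an SMN2 minigene-luciferase reporter in which exon 7 inclusion puts luciferase in frame. Cells were seeded at 2000 cells/well, attached for 10-12 hours, then exposed to compounds for 30-36 hours at 37C before ONE-Glo luminescence.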
p53 reactivator: restores transcriptional activity of mutant p53; H1299 p53-A138V BP100-luciferase reporter, luminescence, 24 h; Potency, µM (titrated, usually from 92.2 µM), for inactives: at the highest dose activity change, positive = activation, usual class: activators; 320,000 compounds, 0.063% hits; AID 504706; also: % of control where 0% means no effect; nearly all actives have a fitted effect of over 45% in size
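H1299 (p53-null), stable ts p53-A138V + BP100-Luc; 1000 cells/well, Opti-MEM/10% FBS; cpd 4 pt, 1:5; 24 h, 37 deg C, 5% CO2; detection reagent 10 min RT; luminescence.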
ELG1 genotox: genotoxicity induction in ELG1-luciferase HEK293T cells | HEK293T ELG1-luciferase reporter, luminescence, 16 h | Potency, µM (series often up to 46 µM), for the others: at the highest dose activity change, positive = activation, usual class: activators | 330,000 compounds, 1.3% hits; also: % of control where 0% means no effect; nearly all actives have a fitted effect of over 60% in size
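Quantitative HTS format in 1536-well plates. HEK293T ELG1-luciferase reporter cells receive test compound and are incubated 16 hr at 37 °C, 5% CO2; ONE-Glo added, 30 min room temperature, then luminescence read.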
* marks the source's active call; other numbers are inactive results; ? = inconclusive; . = not tested or not shown; [ ] = another dose, or the depositor's remark. Calls follow the shape of the dose curve; as a rule, active = well fitted curve in the direction sought with a large enough effect; inconclusive = small, poorly fitted or top-dose-only effect, or another doubt; inactive = no such curve, though single readings can be large; an effect the other way counts as inactive or inconclusive. Potency is read from the fitted curve at half-maximal effect.

SMILES | Rab9 promoter act | NPC1 prom act | FLuc modulator | SMN2 splice up | p53 reactivator | ELG1 genotox
c1ccc2c(c1)nnn2CN1CCOCC1 | . | . | . | -26%[9.22 µM] | . | .
COc1ccc(C(=O)Oc2cccnc2)cc1 | 7% | -4% | -17% | 1% | 5% | -2%
O=S(=O)(Nc1cccc(-c2ccc3nncn3n2)c1)c1ccc(Cl)s1 | 1% | -4% | -15% | 8% | -3% | 5%
Cc1cccc(C(=O)O/N=C(\N)c2ccc(Br)cc2)c1 | 0.71µM* | 0.56µM* | 3µM* | 28% | ? | 11µM*
O=C(Cc1ccc(Cl)cc1)Nc1ccc(C(=O)N2CCCCC2)cc1 | -1% | 10% | 27µM* | . | 9% | 12%
CSc1ccccc1NC(=O)Nc1ccc(Cl)cc1 | ? | ? | 11µM* | -31% | 29% | ?
Oc1ccc(/C=N/Nc2nccnc2Cl)cc1 | 3.2µM* | 4µM* | 11µM* | ? | ? | 12µM*
Cc1ccc2nc(SCC(=O)c3ccc(O)cc3O)[nH]c2c1 | 3.2µM* | ? | 8.5µM* | . | 7% | ?
Cc1cc(NC(=O)CSc2nc3cc(C(=O)NCCCOC(C)C)ccc3c(=O)n2Cc2ccco2)no1 | 2% | -3% | -4% | -11% | -3% | 9%
O=C1/C(=C/c2ccncc2)CCC/C1=C\c1ccncc1 | -32% | -40% | 0% | -106% | -9% | -23%
Cc1ccc(C)c(NC(=O)c2cc(-c3cc(C)ccc3O)n[nH]2)c1 | 26% | 2µM* | 3µM* | . | -1% | ?
O=C(c1ccc([N+](=O)[O-])o1)N1CCN(c2nc3ccc(F)cc3s2)CC1 | 16% | -6% | 5% | . | 7% | -4%
CCn1ccc(C(=O)Nc2ccc(S(=O)(=O)Nc3ccccc3OC)cc2)n1 | 0% | 2% | 4% | -63% | -1% | -4%
CCOc1ccc(NS(=O)(=O)c2ccc3[nH]cc(C(=O)N(CC)CC)c(=O)c3c2)cc1 | 0.4µM* | 0.45µM* | 2.7µM* | 3.5µM* | ? | ?
Cc1ccccc1Nc1nnc(-c2ccc(C)c(S(=O)(=O)NCC3CCCO3)c2)c2ccccc12 (configuration not stated) | . | . | 1% | 6% | . | .
O=C(N/N=C\c1cccnc1)c1ccc(Cl)s1 | 16% | 1% | 13µM* | . | 20% | ?
O=C(Oc1ccc(-c2cnc3ccccc3n2)cc1)c1ccco1 | ? | ? | 0.27µM* | ? | ? | 16µM*
CCCCCOc1ccc(Cn2c(=O)oc3ccc(C)cc32)cc1OC | . | . | 3% | -20% | . | .
COc1ccccc1N1C(=O)c2ccc(C(=O)Nc3ccc(C(=O)O)cc3)cc2C1=O | -3% | -3% | 27µM* | . | 7% | 1%
CCn1cc(Cl)c(C(=O)Nc2ccc(OC)c(OC)c2)n1 | ? | 26% | 15µM* | -42% | -1% | -7%
CCc1nnc(NS(=O)(=O)c2ccc(N/C=C/C(=O)c3ccc(C)cc3)cc2)s1 | -6% | 0% | 24µM* | ? | 30% | 0%
COc1ccc(-c2nc(CSCC(=O)NCc3ccc4c(c3)OCO4)c(C)o2)cc1OC | 1% | -2% | 0% | -62% | 9% | -5%
O=C(CNC(=O)c1cccc(Br)c1)N/N=C/c1ccc2c(c1)OCO2 | 2% | 0% | 17µM* | . | 0% | ?
CCC(=O)Nc1cccc(NC(=S)NC(=O)c2ccc(C)cc2)c1 | 1.6µM* | 2µM* | 6.7µM* | 10µM* | 9% | ?
COc1cc(-c2nnn(CC(=O)N3CCOCC3)n2)cc(OC)c1OC | -1% | 1% | -2% | -11% | ? | 0%
SMILES | Rab9 promoter act | NPC1 prom act | FLuc modulator | SMN2 splice up | p53 reactivator | ELG1 genotox
COc1ccc(C(=O)Cn2cnc3ccccc3c2=O)cc1 | 3.2µM* | ? | 13µM* | . | ? | ?
O=C(Nc1nccs1)c1cn2ccccc2n1 | 0.11µM* | 0.32µM* | 1.3µM* | . | -9% | ?
Cc1ccc(C(=O)Nc2ccc(C(=O)N3CCCCC3)cc2)o1 | ? | ? | 24µM* | . | 14% | ?
COCCn1c(C)cc(C(=O)CSc2cc(C)c3ccccc3n2)c1C | 11% | 1% | 13µM* | -14% | 8% | 1%
O=C(NC(=S)Nc1cccnc1Cl)c1ccc(Cl)cc1 | ? | ? | 17µM* | . | ? | ?
CCCCn1c(=O)c2oc3ccccc3c2n(CC(=O)Nc2cccc(Cl)c2)c1=O | . | . | -4% | . | . | .
